# Data taken from the supplement of paper PMC12024529.
# Test system: HEK293 WT BDD-FVIII-Gluc
# Test: secreted FVIII-Gluc luciferase Z-score vs DMSO control; higher = more FVIII-Gluc secretion
# Conditions: 5 µM
# Method: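 Natural plant-compound library (480 compounds, ST catalogue IDs) screened on HEK293 cells stably expressing WT BDD-FVIII-Gaussia luciferase fusion at 5 µM. Secreted Gluc activity in the medium is given as a Z-score relative to DMSO controls.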
row,Structure (SMILES),secreted FVIII-Gluc luciferase Z-score
1,CC(=O)Oc1c(C)c(C)c2c(c1C)CCC(C)(CCCC(C)CCCC(C)CCCC(C)C)O2 (stereo not given),0.728
2,Cn1ccc(O)c(C#N)c1=O,0.00283
3,C[C@@H]1O[C@@H](O[C@H]2[C@H](Oc3cc(O)c4c(c3)O[C@H](c3ccc(O)cc3)CC4=O)O[C@H](CO)[C@@H](O)[C@@H]2O)[C@H](O)[C@H](O)[C@H]1O,1.39
4,O=c1cc(-c2ccccc2O)oc2c(O)c(O)ccc12,0.356
5,COc1cc2oc(=O)cc(C)c2cc1OC,0.58
6,CC(=O)Oc1ccc(/C=C/C(=O)CC2OC(Oc3cc(OC(C)=O)c4c(c3)O[C@@H](c3ccc(OC(C)=O)cc3)CC4=O)C(OC(C)=O)C(OC(C)=O)C2OC(C)=O)cc1 (stereo not given in full),0.201
7,Cc1cc(O)c2c(c1)C(=O)c1cccc(O)c1C2=O,0.974
8,O=c1ccn([C@@H]2O[C@H](CO)[C@@H](O)[C@H]2O)c(=O)[nH]1,0.943
9,O=c1ccc2cc3ccoc3cc2o1,-0.26
10,O=C(O)c1cc(O)c2c(c1)C(=O)c1cccc(O)c1C2=O,0.381
11,CC1(C)S[C@@H]2[C@H](NC(=O)C(N)c3ccccc3)C(=O)N2[C@H]1C(=O)O (stereo not given in full),-0.57
12,C/C1=C\CC(OC(=O)c2ccc(O)cc2)/C(C)=C/C(O)C(C)(C)CCC1 (stereo not given),-0.0859
13,CC(=O)OC1CCC2(C)C(=CCC3C2CC[C@]2(C)C(C(C)=O)CCC32)C1 (stereo not given in full),0.0308
14,O=c1c(O)c(-c2ccc(O)cc2)oc2cc(O)cc(O)c12,-0.239
15,C=CCc1ccc(O)c(OC)c1,-0.898
16,C=C1CCC2C(C)(CC[C@@H](O)C2(C)C)C1COc1ccc2ccc(=O)oc2c1 (stereo not given in full),0.344
17,COc1ccc2cc1Oc1ccc(cc1)C[C@H]1c3cc(c(OC)cc3CCN1C)Oc1c(OC)c(OC)cc3c1[C@H](C2)N(C)CC3,0.132
18,C[C@H](CCC(=O)O)[C@H]1CC[C@H]2[C@@H]3CC[C@@H]4C[C@H](O)CC[C@]4(C)[C@H]3CC[C@]12C,1.27
19,COc1ccc2c(=O)cc(-c3ccccc3)oc2c1O,0.609
20,COc1cc2c(Cc3c4c5c(cc(OC)c(OC)c5c5c(OC)c(OC)ccc35)CCN4C)c3c4c(cc(OC)c(OC)c4c2cc1OC)CCN3C,-0.165

row,Structure (SMILES),secreted FVIII-Gluc luciferase Z-score
1,NC[C@@H]1O[C@H](O[C@H]2[C@@H](O)[C@H](O[C@@H]3[C@@H](O)[C@H](N)C[C@H](N)[C@H]3O[C@H]3O[C@H](CN)[C@@H](O)[C@H](O)[C@H]3N)O[C@@H]2CO)[C@H](N)[C@@H](O)[C@@H]1O,0.572
2,Cc1cc(O)cc(O)c1,0.642
3,COc1ccc(-c2coc3ccc(OC4OC(COC(C)=O)C(OC(C)=O)C(OC(C)=O)C4OC(C)=O)c(OC(C)=O)c3c2=O)cc1 (stereo not given),-0.543
4,OC[C@H]1O[C@@H](OC[C@H]2O[C@@H](O)[C@H](O)[C@@H](O)[C@@H]2O)[C@H](O)[C@@H](O)[C@@H]1O,0.42
5,NC(=O)C1CCCN1C(=O)C(Cc1cnc[nH]1)NC(=O)C1CCC(=O)N1 (stereo not given),0.443
6,COc1ccc(C2OCC3(COC(C)=O)C(C)C=C(C)C2C3C)cc1 (stereo not given),-1.63
7,Nc1ncnc2c1ncn2[C@H]1C[C@H](O)[C@@H](COP(=O)(O)O)O1,0.376
8,CN(C)[C@@H]1C(=O)C(C(=O)NCN2CCCC2)=C(O)[C@@]2(O)C(=O)C3=C(O)c4c(O)cccc4[C@@](C)(O)[C@H]3C[C@@H]12,0.407
9,COC1=CC(=O)CC(C)C12Oc1c(Cl)c(OC)cc(OC)c1C2=O (stereo not given),0.0156
10,Cc1c(-c2ccccc2)oc2cc(O)ccc2c1=O,-0.0243
11,N=c1ccn2c(n1)OC1C2OC(CO)[C@H]1O (stereo not given in full),-1.3
12,O=c1cc(-c2ccccc2O)oc2cc(O)cc(O)c12,0.64
13,COc1ccc2c(c1OC)C(Cc1ccccc1)N1CCc3cc4c(cc3C1C2)OCO4 (stereo not given),0.496
14,C[C@@H]1O[C@@H](OC[C@H]2O[C@@H](Oc3c(-c4cccc(O)c4O)oc4cc(O)cc(O)c4c3=O)[C@H](O)[C@@H](O)[C@@H]2O)[C@H](O)[C@H](O)[C@H]1O,1.27
15,O=c1ccn(C2OC(COP(=O)(O)O)C(O)C2O)c(=O)[nH]1 (stereo not given),0.638
16,COc1ccc([C@@H]2CC(=O)c3c(O)cc(O)cc3O2)cc1O,0.825
17,CCc1cn(C2CC(O)C(CO)O2)c(=O)[nH]c1=O (stereo not given),-0.382
18,Nc1ncnc2c1ncn2[C@@H]1O[C@H](COP(=O)(O)OP(=O)(O)O)[C@@H](O)[C@H]1O,0.0418
19,CC1(C)C=Cc2c(c3ccccc3[nH]c2=O)O1,0.817
20,CN1CCC[C@H]1c1cccnc1,0.197
